From PubChem BioAssay AID2551 (National Center for Advancing Translational Sciences (NCATS), 2010)
Hit rate of the full screen: of about 310,000 compounds, about 17,000 (5.5%) were called active. Another 11% or so got no clear call; they are omitted. Calls come from the whole dose curve; as a rule, active = well fitted inhibition curve with a large enough effect; inconclusive = small, poorly fitted or top-dose-only effect, or effect the other way; inactive = no such curve, though single readings can be large or run the other way. The entries come from a sample that favours actives as a whole.

These compounds were tested against Nuclear receptor ROR-gamma (Mus musculus) (UniProt P51450) (assay: qHTS for inhibitors of ROR gamma transcriptional activity). Settings: Drosophila S2 Gal4-RORgamma UAS-luciferase reporter, 20 h; series mostly up to 53.6 µM; activity change, negative = inhibition: at the top concentration.
Outline: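 Stably transfected Drosophila Schneider cells are the test system, with ROR gamma fused to Gal4 and luciferase under UAS control; luminescence is read after 20 hr of 700 uM copper sulfate induction at ambient temperature.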
% is set by controls: 0 for no effect and ±100 for the full control effect; potency is the fitted concentration of half-maximal effect.
Note: nearly all actives have a fitted effect of over 60% in size.

Chain of Nuclear receptor ROR-gamma (Mus musculus) (P51450 whole entry, looked up, the tested form may be a part): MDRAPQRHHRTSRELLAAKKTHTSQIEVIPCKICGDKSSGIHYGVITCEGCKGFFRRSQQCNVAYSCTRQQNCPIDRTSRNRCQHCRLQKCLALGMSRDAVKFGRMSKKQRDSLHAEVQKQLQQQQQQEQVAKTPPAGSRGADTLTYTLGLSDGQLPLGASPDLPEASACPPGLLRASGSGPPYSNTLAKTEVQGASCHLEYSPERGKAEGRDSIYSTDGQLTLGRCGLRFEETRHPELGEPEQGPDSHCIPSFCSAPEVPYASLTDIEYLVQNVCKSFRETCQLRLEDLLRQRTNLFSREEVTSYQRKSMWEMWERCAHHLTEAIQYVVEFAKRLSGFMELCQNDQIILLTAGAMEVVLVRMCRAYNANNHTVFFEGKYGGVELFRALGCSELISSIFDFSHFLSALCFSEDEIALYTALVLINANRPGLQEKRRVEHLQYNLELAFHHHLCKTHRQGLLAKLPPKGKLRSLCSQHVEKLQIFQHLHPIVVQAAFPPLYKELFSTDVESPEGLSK

SMILES | activity change, negative = inhibition | Potency
COc1ccc(NS(=O)(=O)c2cc(C(=O)Nc3ccccc3C(=O)O)ccc2C)cc1 | 25.4% (inactive) | –
COc1cc(SC#N)ccc1N=Cc1c(C)[nH]n(-c2ccc(C)cc2)c1=O | – | 6.31 µM (active)
CCCc1cc(=O)oc2c(C)c(OC(C)C(=O)NCC(O)c3ccccc3)ccc12 (stereo not given) | 4.93% (inactive) | –
CCN(CC)c1ccc(/C=N/NC(=O)CNC(=O)c2cccnc2)cc1 | 11.4% (inactive) | –
COc1ccc2c(c1)SC(C)CC2=O (stereo not given) | -11.9% (inactive) | –
CC(C)(C)NC(=O)CSc1nnc(NC(=O)CCc2ccccc2)s1 | 5.59% [at 1.91 µM] (inactive) | –
CCOC(=O)CC1COCCN1C(=O)c1cc(COc2ccc(F)c(F)c2)on1 (stereo not given) | 39.5% (inactive) | –
COc1cc(S(=O)(=O)N2CCN=C2c2ccccc2)ccc1Cl | 4.5% (inactive) | –
COCCNC(=O)CSc1nc2sccc2c(=O)n1-c1ccccc1 | 35.1% (inactive) | –
Clc1ccc(CN2CCCCCC2)cc1Cl | -12.3% (inactive) | –
CSc1ccccc1NC(=O)CN(C)CC(=O)Nc1ccc(Cl)cc1[N+](=O)[O-] | – | 11.2 µM (active)
CC(=O)c1ccc(N2CCN(CC(O)c3ccccc3)CC2)cc1 (stereo not given) | -14.4% (inactive) | –
COCCCNc1nc2c(-c3cccc(C)c3)nnn2c2ccc(Cl)cc12 | -39.1% (inactive) | –
CCOc1ccc(OCCSc2nc3ccccc3n2CC(=O)O)cc1 | -12.8% (inactive) | –
COC(=O)Cn1cc(/C=C/[N+](=O)[O-])c2ccccc21 | – | 10 µM (active)
COCCOC(=O)C1=C(C)NC(=O)NC1c1cc2c(cc1Br)OCO2 (stereo not given) | -4.24% (inactive) | –
CN(C(=O)CC1C(=O)NCCN1Cc1ccc2ccccc2c1)C1CCOCC1 (stereo not given) | -9.24% (inactive) | –
CCCCNC(=O)c1cn(CC)c2cc(N3CCN(C(=O)c4ccco4)CC3)c(F)cc2c1=O | 4.18% (inactive) | –
COc1ccc(CCNC(=O)NS(=O)(=O)c2ccc(C)cc2)cc1OC | -25.4% (inactive) | –
Cc1cc(C(F)F)nn1CC(=O)NC1CCCCCC1 | 0.595% (inactive) | –
CCCCC(CC(C)O)c1n[nH]c(=S)n1-c1ccccc1 (stereo not given) | 2.91% (inactive) | –
S=C(NCCc1ccccc1)NCc1ccccc1Cl | – | 7.94 µM (active)

SMILES | activity change, negative = inhibition | Potency
Cc1cccc(NC(=S)NCCN(C2CCCCC2)C2CCCC2)c1 | – | 8.91 µM (active)
Cc1cc(C)nc(N/N=C/c2c(CO)cnc(C)c2O)n1 | -28.5% (inactive) | –
CCc1c(C)c2ccc(OC3CCCCC3=O)cc2oc1=O (stereo not given) | 9.01% (inactive) | –
CCOC(=O)C1=C(O)CSC1=Nc1cccc(Cl)c1 | -0.427% (inactive) | –
CC(=O)N1c2ccc(S(=O)(=O)N3CCCC(C(=O)Nc4cccc(Cl)c4)C3)cc2CC1C (stereo not given) | 40.4% (inactive) | –
Cc1cccc(NC(=O)c2ccc(OCC(=O)NCc3ccccc3)cc2)c1C | 1.17% (inactive) | –
COc1cccc(NC(=S)NCc2ccco2)c1 | – | 11.2 µM (active)
CCOC(=O)C1=C(c2ccc(OC)cc2)C(=O)c2ccccc2C1=O | – | 6.31 µM (active)
c1ccc(CN=C2Nc3ccccc3CS2)nc1 | – | 11.2 µM (active)
Cc1ccc(NC(=O)C(=O)NCc2ccco2)c(C)c1 | 18.4% (inactive) | –
COCc1ccc(C(=O)NC2CC(C)(C)Cc3c2cnn3-c2ccc(C)cc2)o1 (stereo not given) | 40% (inactive) | –
Cc1c(C=O)c2ccccc2n1CCOc1ccccc1 | 77.1% (inactive) | –
COc1ccccc1CNC(=O)c1ccc(CS(=O)(=O)c2ccccc2)o1 | 28.3% (inactive) | –
COc1cc(/C=C(\C#N)c2nc3ccccc3[nH]2)ccc1O | 15.4% (inactive) | –
Cc1ccc(C(=O)NCCNC(=O)c2ccccc2)cc1 | -8.02% (inactive) | –
COc1ccc2[nH]c(C)c(CCN(Cc3cccs3)C(=S)Nc3ccccc3OC)c2c1 | 38.3% (inactive) | –
CC(C)n1c(-c2ccncc2)n[nH]c1=S | – | 12.6 µM (active)
COc1ccc(CN2CC(C(=O)NCCc3ccc(Cl)cc3)CC2=O)cc1 (stereo not given) | 17.2% (inactive) | –
Cc1ccc(NC(=O)C2CC2c2ccccc2)cc1 (stereo not given) | 44.6% (inactive) | –
CNC(=S)NNC(=O)c1cccn(Cc2ccccc2)c1=O | 38.7% (inactive) | –
CC(CC(=O)N1CCN(S(=O)(=O)c2ccccc2)CC1)n1cncn1 (stereo not given) | 3.92% (inactive) | –
O=C(Nc1ccc(-c2cscn2)cc1)C1CCCN(Cc2ccc(CO)o2)C1 (stereo not given) | 5.13% (inactive) | –

SMILES | activity change, negative = inhibition | Potency
O=C(Cc1c(Cl)cccc1Cl)NC1CC1 | 4.83% (inactive) | –
CN(c1ccc2nc3ccccc3c(=O)n2n1)C1CCCCC1 | – | 0.398 µM (active)
CNC(=O)C(NC(=O)c1ccccc1)=C(C)C | 4.05% (inactive) | –
O=[N+]([O-])c1ccccc1N/N=C1\CCc2ccccc21 | 22.6% (inactive) | –
Cn1cc[n+](C)c1COc1ccc(C=O)cc1 | -16.6% [at 1.91 µM] (inactive) | –
O=C(/C=C/c1ccc2c(c1)OCCO2)c1ccc(O)cc1 | – | 1.26 µM (active)
Cc1ccc(S(=O)(=O)NCC2CCC(C(=O)N3CCOCC3)CC2)cc1 (stereo not given) | 1.41% (inactive) | –
Cc1ccc(-c2csc(NC(=O)Cc3cccs3)n2)cc1C | 5.64% (inactive) | –
Cc1cccc(NC(=S)Nc2ccc3cn[nH]c3c2)c1 | -20.5% (inactive) | –
CCOC(=O)N1CC=C2C(C#N)=C(N)C(C#N)(C#N)[C@H](c3cccs3)[C@H]2C1 | -18.5% (inactive) | –
Cn1sc(NC(=O)c2ccccc2)nc1=O | 4.29% (inactive) | –
Cc1ccc(C(=O)NCC(=O)NCc2cc(=O)n(C)c(=O)n2C)cc1 | -10.6% (inactive) | –
OC(c1ccc(Cl)cc1)C(CN1CCOCC1)c1ccccc1 (stereo not given) | 3.28% (inactive) | –
O=C(NNS(=O)(=O)c1ccc([N+](=O)[O-])cc1)C1CCCCC1 | -7.5% (inactive) | –
Cc1cccc(NC(=S)NC23CN4CN(CN(C4)C2)C3)c1 | -15.1% (inactive) | –
Cc1ccccc1-c1n[nH]c(=S)n1C | – | 2.82 µM (active)
O=C(Cc1ccccc1)N1N=C(c2ccncc2)CC1(O)C(F)(F)F (stereo not given) | – | 7.08 µM (active)
O=C(Nc1ccccc1C(=O)Nc1ccncc1)c1ccc([N+](=O)[O-])cc1 | 25.4% (inactive) | –
COc1ccc(-c2cn(-c3ccc(OC)cc3)c(=S)[nH]2)cc1 | – | 0.398 µM (active)
Cc1ccc(C(C(=O)NCC2CCCO2)N(C(=O)c2snc(C(N)=O)c2N)c2ccc(C(C)C)cc2)o1 (stereo not given) | 40.4% (inactive) | –
COC(=O)c1ccc(COc2ccc(C#N)cc2)o1 | -14.9% (inactive) | –
COc1cccc(CN(C)CC2CCCN(CCc3ccc(Cl)cc3)C2)c1OC (stereo not given) | -32% (inactive) | –

SMILES | activity change, negative = inhibition | Potency
COCCn1c(-c2ccc(OC)c(OC)c2)nc2ccccc21 | -28.3% (inactive) | –
Cc1cc(C(=O)NC2CCCc3c2cnn3-c2cccc(C)c2C)c(C)o1 (stereo not given) | -111% (inactive) | –
C=CCn1c(COc2ccccc2C)nnc1SCC(=O)O | -3.71% (inactive) | –
C=CCn1c2ccccc2c2nnc(SC(CC)C(=O)Nc3nc(C)c(C(=O)OCC)s3)nc21 (stereo not given) | -6.1% (inactive) | –
COc1ccc(-n2cc(-c3ccccc3)c3c(=S)nc[nH]c32)cc1 | – | 0.501 µM (active)
CC1CC(=O)N(CC(=O)Nc2cccc(Cl)c2)c2ccccc2S1(=O)=O (stereo not given) | -19.7% (inactive) | –
O=c1c([N+](=O)[O-])cc(C(F)(F)F)cn1Cc1cccc(Cl)c1 | 26.4% (inactive) | –
COc1ccc(CCN(C)C(=O)C23CC4CC(CC(Cl)(C4)C2)C3)cc1OC | 12.2% (inactive) | –
CCOc1ccccc1NC(=O)C12CC3CC(C1)CC(c1ccc(C)cc1)(C3)C2 | 8.47% (inactive) | –
CCn1c(=O)c2ccccc2n(CC(=O)N2CCCc3ccccc32)c1=O | -16% (inactive) | –
O=C(Nc1cccc(-c2cccc(Cl)c2)c1)C1CCN(C2CCC2)CC1 | -24.5% (inactive) | –
COc1cc(/C=C(\C#N)c2nc3c(s2)CC(C)CC3)ccc1O (stereo not given) | – | 1.41 µM (active)
COC(=O)COc1ccc2c(=O)c(Oc3ccccc3Br)coc2c1 | -14.6% (inactive) | –
COc1ccc(C(=O)C[n+]2ccc(C)cc2)cc1 | 0.679% (inactive) | –
C/C(=N\c1nc2ccccc2n1C)c1cc(Cl)ccc1O | -4.15% (inactive) | –
Cc1ccc(C(=O)NC2CCN(C(=O)Nc3ccccc3Cl)CC2)cc1 | -3.35% (inactive) | –
CCOc1cc2[nH]c(=S)n(CCCN3CCCC3=O)c(=O)c2cc1OCC | -1.37% (inactive) | –
O=C(NC(=S)Nc1cccc2c(O)cccc12)c1cccc(Br)c1 | – | 11.2 µM (active)
Cc1ccc(OCC(=O)Nc2ccccc2C(=O)NC2CC2)cc1C | 12.5% (inactive) | –
COc1ccccc1CNC(=O)c1ccc(N(C)S(=O)(=O)c2ccc(C)cc2)cc1 | 2.62% (inactive) | –
CCCn1c(C(C)Nc2nc(-c3ccc(C)cc3)cs2)nc2cc(Cl)c(N3CCCCC3)cc21 (stereo not given) | – | 7.08 µM (active)
COc1ccc(NC(=O)c2cccc3c2C(=O)N(CC2CCCO2)C3)cc1OC (stereo not given) | -8.76% (inactive) | –

SMILES | activity change, negative = inhibition | Potency
O=C(NCc1cccs1)c1ccc(Br)o1 | 5.95% (inactive) | –
COc1ccc2nc(Nc3nc4cc5c(cc4s3)OCCO5)sc2c1 | – | 12.6 µM (active)
Cc1ccccc1OCC(=O)N(Cc1cccc(F)c1)C1CCS(=O)(=O)C1 (stereo not given) | 16.9% (inactive) | –
COc1ccc(CNc2nc3c(c(=O)[nH]c(=O)n3C)n2Cc2ccccc2)cc1 | 8.46% (inactive) | –
O=C1CN(C(=O)c2ccccc2F)C(c2ccc(F)cc2)c2cc(F)ccc2N1 (stereo not given) | 24.6% (inactive) | –
CCOC(=O)N1CCN(C(=S)Nc2ccc(C)cc2C)CC1 | -1.33% (inactive) | –
O=C(CCC(=O)c1cccs1)NC1CCCCCC1 | 9.7% (inactive) | –
CCC(C)(C)NC(=O)CN(C(=O)CCC(=O)Nc1nccs1)c1ccc2c(c1)OCO2 | -5.12% (inactive) | –
CCOC(=O)NN1C(=O)c2ccccc2NC1c1ccccc1O (stereo not given) | – | 11.2 µM (active)
COc1ccc(-c2nn(-c3ccccc3)cc2/C=C\C(=O)Nc2ccc(C(=O)O)cc2)cc1 | -30.2% (inactive) | –
Cc1ccc2cc(C)c(N3CCN(c4ccc(F)cc4)CC3)nc2c1 | 25.8% (inactive) | –
CC1(C)c2[nH]c3ccccc3c2C[C@H]2C(=O)N(N)CC(=O)N21 | 6.7% (inactive) | –
COc1cc(C(=O)NCC2(c3ccccc3)CCCC2)ccc1OC(C)C | -1.02% (inactive) | –
CCc1ccc(OCC2c3cc(OC)c(OC)cc3CCN2C(C)=O)cc1 (stereo not given) | -7.5% (inactive) | –
Cc1cc(C)c2nc(SCC(=O)N(C)C3CCS(=O)(=O)C3)cc(C)c2c1 (stereo not given) | -1.99% (inactive) | –
CCOc1ccccc1-c1nc(CN2CCC(C(=O)N3CCOCC3)CC2)c(C)o1 | -0.916% (inactive) | –
CCCCNC(=O)C(=O)c1ccccc1NC(C)=O | 6.15% (inactive) | –
Cc1cccc(C(=O)NC(=S)N(C)C2CCCCC2)c1 | – | 1.78 µM (active)
O=C1OC2(CCCCC2)CC2=C1C1O[C@](c3ccsc3)(Cc3ccccc31)O2 | -3.37% [at 10 µM] (inactive) | –
Cc1c(C(=O)N2CCCC2)c(S(=O)(=O)NCC(C)c2ccccc2)c(C)n1C (stereo not given) | 4.91% (inactive) | –
Cc1ccc(C(C[N+](=O)[O-])c2c(C)cc3ccccn23)cc1 (stereo not given) | – | 22.4 µM (active)
CC(C)CC(=O)c1c[nH]c(C(=O)NCc2ccccc2)c1 | 3.37% (inactive) | –
